From PubChem
Compounds with a hit are over-represented: about 3.5% of the library has one in this group of screens.
MITF inh = MITF inhibitors, primary screen, biochemical, AlphaScreen, human; Microphthalmia-associated transcription factor (Homo sapiens), O75030; AlphaScreen MITF homodimerization, bead proximity signal; inhibition, % at 2.6 µM; hit rate 0.91% among 650,000; AID 1259374, 2018; in the data active = inhibition above about 50%;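 also: 0% = vehicle wells with protein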
Target sequence (O75030 whole entry, looked up): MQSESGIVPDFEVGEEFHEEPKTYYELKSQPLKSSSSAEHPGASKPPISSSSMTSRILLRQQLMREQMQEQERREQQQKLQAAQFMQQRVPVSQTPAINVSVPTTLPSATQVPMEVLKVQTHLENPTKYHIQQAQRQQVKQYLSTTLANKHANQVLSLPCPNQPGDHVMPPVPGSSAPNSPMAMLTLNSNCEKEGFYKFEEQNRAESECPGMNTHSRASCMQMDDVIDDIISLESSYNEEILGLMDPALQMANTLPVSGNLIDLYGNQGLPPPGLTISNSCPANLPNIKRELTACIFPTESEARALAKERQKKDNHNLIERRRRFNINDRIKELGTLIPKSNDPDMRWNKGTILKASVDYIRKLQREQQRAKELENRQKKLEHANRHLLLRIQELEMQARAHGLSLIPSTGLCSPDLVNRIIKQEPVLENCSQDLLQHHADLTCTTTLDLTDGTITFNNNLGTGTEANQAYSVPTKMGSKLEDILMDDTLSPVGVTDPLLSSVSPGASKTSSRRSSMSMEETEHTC
FBW7 activator = FBW7 E3 ligase activators, primary screen, biochemical, AlphaScreen, human; AlphaScreen FBW7–phospho-cyclin E peptide binding, activator screen; AID 1259310, 2017; normalized activity (activation), % at 26.1 µM; hit rate 0.13% among 650,000; in the data active = normalized activity above about 1.9%;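 also: purified mutant Fbw7 with reduced substrate affinity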
TEAD-YAP block = TEAD-YAP interaction inhibition, primary screen, TEAD-YAP interaction inhibitor project, luminescence, HEK-TIYL cells; TEAD-Gal4/YAP UAS-luciferase luminescence; inhibition, % at 9.12 µM; hit rate 1.4% among 640,000; AID 1259422, 2018; in the data active = inhibition above about 32%;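 also: 0% = median of test compound wells and 100% = reference inhibitor wells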
GPR151 activ = activators of human GPR151, primary screen, cell-based, PathHunter beta-arrestin, luminescence | PathHunter beta-arrestin GPR151 cells | activation, % at 11.2 µM | hit rate 1% among 650,000 | AID 1508602, 2020; in the data active = activation above about 4.9%;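 also: 0% = median of compound wells and 100% = cells with positive control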
Numbers without * were called inactive; / = no result shown.

SMILES | MITF inh | FBW7 activator | TEAD-YAP block | GPR151 activ
O=C(CSc1nnc2c(n1)[nH]c1ccccc12)Nc1ccc(C(=O)N2CCCCC2)cc1 | 10 | 0 | 34* | 1
NS(=O)(=O)c1cccc(Nc2nccc(-c3ccccc3)n2)c1 | 4 | 0 | 91* | -1
N=C1c2ccccc2CN1n1cnc2scc(-c3ccccc3)c2c1=O | 32 | 1 | 15 | 0
COC(=O)COc1cc2oc(=O)c3c(c2cc1Cl)CCC3 | 10 | 0 | -7 | 0
COc1ccc(Nc2nc(N3CCN(c4ccccc4OC)CC3)nc3[nH]ncc23)cc1 | -3 | 0 | 2 | 2
Cc1ccc(-n2nc3ccc(NC(=S)NC(=O)c4oc5ccccc5c4C)cc3n2)cc1Cl | 1 | 0 | 1 | 0
COc1ccc(NC(=O)c2cc(Br)ccc2Cl)cc1N1CCCC1=O | 10 | 0 | -14 | 1
O=C(Nc1ccccc1C(=O)N/N=C/c1ccncc1)c1ccc([N+](=O)[O-])cc1 | -1 | 0 | 41* | 0
CN(CC(=O)N1CCc2ccccc21)S(=O)(=O)c1cccc2cnccc12 | 16 | 0 | 34* | 0
Cc1[nH]ncc1-c1ccc(NC(=O)C2COc3ccccc3C2)cc1 (centres undefined) | -6 | 0 | 41* | 3
Cc1cccc(/C=N\NC(=O)c2ccc([N+](=O)[O-])cc2)c1O | -7 | -1 | 62* | -1
c1ccc(Nc2ccnc(N3CCc4ccccc4C3)n2)cc1 | -1 | 0 | -47 | -1
CC1=C(C(=O)Nc2ccc(C)cc2)C(c2ccc(Cl)cc2Cl)NC(=S)N1 (centres undefined) | -2 | 1 | -4 | 0
CCOC(=O)c1c(NC(=O)c2ccccc2OC)sc2c1CCC(CC)C2 (centres undefined) | -13 | 0 | -5 | 1
Clc1nc(Cl)nc(Nc2ccccc2)n1 | 5 | 2.2* | 12 | 1
N#CCOc1ccc(C2NC(=O)c3ccccc3N2)cc1 (centres undefined) | -1 | 0 | -11 | 1
COc1cc(NC(=O)c2cccc(-n3ncc4cc(Nc5ccccc5F)ccc43)c2)cc(OC)c1OC | -6 | 0 | 33* | 0
Fc1ccccc1N1CCN(Cc2cccnc2)CC1 | 46 | 0 | 7 | 0
Cc1[nH]c(C(=O)NC2CCCCCC2)c(C)c1C(C)O (centres undefined) | 1 | 0 | -4 | 0
CCN(CC)C(=O)CN(c1cc(C)cc(C)c1)S(=O)(=O)c1ccccc1 | 4 | 0 | 4 | 0
COc1cc(C(=O)Nc2ccccc2C(=O)NCCc2ccccc2)cc(OC)c1OC | -8 | 0 | 39* | 0
CCNc1ccc(N2CCC(C(=O)NCc3nc4ccccc4[nH]3)CC2)nn1 | 19 | 0 | -1 | 0
CC1CCC(C(C)C)C(OC(=O)Cn2c(-c3ccc(Cl)cc3)[n+](C)c3ccccc32)C1 (centres undefined) | -3 | 0 | 45* | 4
Nc1nnc(SCC(=O)N2N=C(c3ccc4ccccc4c3)CC2c2ccccc2)s1 (centres undefined) | 0 | 0 | 51* | -2
CS(=O)(=O)N1CCCC1C(=O)N1CC(=O)Nc2ccccc21 (centres undefined) | -13 | 0 | 6 | 2
SMILES | MITF inh | FBW7 activator | TEAD-YAP block | GPR151 activ
c1ccc(CNc2ccnc(Nc3ccc(N4CCOCC4)cc3)c2)cc1 | 9 | -1 | 34* | 1
O=C(N/N=C/c1cccc2ccccc12)c1n[nH]c2c1CCC2 | 15 | 0 | 47* | -1
Fc1cccc(-c2cnc3c(Nc4ccc5[nH]ccc5c4)nccn23)c1 | -22 | 0 | 13 | -3
O=C(Cn1c(=O)oc2ccccc21)Nc1nnc(SCc2ccccc2)s1 | -1 | 0 | 5 | 1
C/C(CC(=O)N1CCCCC1)=N\NC(=O)COc1ccc(C)cc1Br | 10 | 0 | 0 | -1
O=C(CN1Cc2ccccc2OC(c2ccccc2F)C1)NCCCn1ccnc1 (centres undefined) | 3 | 0 | -4 | 0
Fc1cc(-c2ccnc(Nc3ccc(-n4cnc(-c5ccc(Cl)cn5)n4)cc3)n2)cc(N2CCOCC2)c1 | 13 | 0 | 6 | 1
Oc1c(C(c2ccccn2)N2CCN(c3ccc(F)cc3)CC2)cc(Cl)c2cccnc12 (centres undefined) | 26 | 0 | -2 | 0
Cc1nc(NCc2cnn(C)c2C)sc1-c1ccn(Cc2cccc(F)c2)n1 | -11 | 0 | -6 | 0
O=C(Nc1ccc(-c2cn[nH]c2)cc1OCCN1CCCC1)OCc1ccccc1 | 3 | 0 | -2 | -1
CCN1CCN(c2c(Cl)cccc2NC(=O)c2cccc3ccccc23)CC1 | 8 | 0 | 35* | 2
COC(=O)c1cc(OC)c(OC)c(OC)c1NC(=O)c1cccc(OC)c1 | 7 | 0 | 1 | -1
C=CCOC(=O)C1=C(C)NC(=O)NC1c1ccc(OCCC)cc1 (centres undefined) | 3 | 1 | 55* | -2
COc1ccc(CCNc2ncnc3c2nc(N2CCOCC2)n3C(C)C)cc1 | 3 | 0 | -13 | 1
O=c1c(-c2ccccc2Cl)coc2cc(O)ccc12 | 0 | 0 | -29 | 0
COc1cccc(N=C2NC(=O)/C(=C/c3ccc(OC)c(OC)c3)S2)c1 | -6 | 0 | 48* | -1
Cn1[nH]c(=O)c2c(-c3ccccc3)c3c(=O)[nH]n(C)c3nc21 | -2 | 0 | -4 | 2
Cc1cc(Nc2ccccc2)nc(N2CCN(C(=O)C(C)(C)C)CC2)n1 | -5 | 0 | 32* | 1
COc1ccc(NC(=O)c2cc3cc(Br)ccc3o2)cc1 | 7 | 0 | -10 | -2
Nc1cccc(-c2nc(NCCN3CCOCC3)c3ncn(-c4ccccc4)c3n2)c1 | -3 | 0 | 58* | -3
COc1cc(CNC(=O)c2ccc3ccccc3n2)cc(OC)c1OC | 0 | 0 | 45* | 0
NC1=NC(=O)/C(=C/c2ccc(-c3cccc(C(=O)O)c3)o2)S1 | 3 | 0 | 70* | 0
Cc1ccc(C(=O)c2sc3nc4c(cc3c2N)C(=O)CCC4)cc1 | -12 | 0 | 47* | -2
Cc1ccc(C(=O)/C=C/Nc2ccccc2C(N)=O)cc1 | -3 | 0 | 56* | -5
COc1ccc(Br)cc1C(=O)N/N=C/c1cccc(OC)c1O | 10 | 0 | 22 | 1
CC(=O)Oc1ccc(-c2csc(Nc3cccc(O)c3)n2)cc1 | 1 | 0 | -29 | -1
CC(C)N(CCNc1nc(N2CCOCC2)nc2c1ncn2-c1ccsc1)C(C)C | 2 | 0 | 55* | 0
COC(=O)c1ccccc1NC(=O)Cn1c(SC)nc2ccccc21 | -7 | 0 | -3 | 1
O=C(Nc1ccc(Cl)cc1Cl)c1cc(F)ccc1[N+](=O)[O-] | 4 | 0 | 76* | -2
